# Bcl-W Bim block: disrupts Bim peptide binding to human Bcl-W. Q92843. inhibition, % at 10 µM. bead-based flow cytometry. hit rate 0.02% among 190,000;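 further: higher means less fluorescent Bim peptide bound to Bcl-W beads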
# Bcl-B Bim block: human Bim-Bcl-B interaction inhibition; Q9HD36; bead-based flow cytometry, Bim peptide-Bcl-B binding; inhibition, % at 10 µM; hit rate 0.073% among 190,000; AID 951
# Target sequence (Q9HD36 whole entry, looked up): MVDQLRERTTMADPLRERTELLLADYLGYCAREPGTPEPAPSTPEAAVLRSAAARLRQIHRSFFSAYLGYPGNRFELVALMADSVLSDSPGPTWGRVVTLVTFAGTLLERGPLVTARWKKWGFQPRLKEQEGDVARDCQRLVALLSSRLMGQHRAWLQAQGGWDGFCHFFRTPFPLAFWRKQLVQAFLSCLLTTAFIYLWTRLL
# Bfl-1 Bim block: human Bim-Bfl-1 interaction inhibition; Bead-based flow cytometry, Bim-Bfl-1 binding inhibition; inhibition, % at 10 µM; hit rate 0.12% among 190,000; AID 1008
# Target sequence (Q16548 whole entry, looked up): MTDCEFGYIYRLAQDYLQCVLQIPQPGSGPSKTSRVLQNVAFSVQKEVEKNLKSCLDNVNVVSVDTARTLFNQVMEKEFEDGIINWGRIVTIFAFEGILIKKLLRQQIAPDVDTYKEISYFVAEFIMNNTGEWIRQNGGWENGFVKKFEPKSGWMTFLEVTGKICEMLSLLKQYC
# Furin inhibitor: human furin inhibition; AID 463115; hit rate 0.061% among 220,000; inhibition, % at 20 µM or 30 µM; purified furin, fluorogenic substrate cleavage; P09958; in the data active means inhibition above about 25%
# Bim-Bcl-2: human Bim-Bcl-2 interaction inhibition; P10415; Bead-based flow cytometry, Bim peptide-Bcl-2 binding; inhibition, % at 10 µM; hit rate 0.06% among 190,000; in the data active means inhibition above about 40%
# Bim-Bcl-XL: inhibitors of Bim-Bcl-XL interaction, human | Q07817 | Bim peptide-Bcl-XL binding, bead flow cytometry, fluorescence | inhibition, % at 10 µM | hit rate 0.04% among 190,000 | AID 1007
# Numbers stand for hits; i = inactive; nt = no result shown. This is a sample that favours compounds with a hit; in the whole collection about 0.21% have one here. Unless noted, no stated cut-off is given here; in the data, active means inhibition above about 40%.
SMILES,Bcl-W Bim block,Bcl-B Bim block,Bfl-1 Bim block,Furin inhibitor,Bim-Bcl-2,Bim-Bcl-XL
COc1ccccc1-n1c(-c2ccc(Cl)cc2)c[nH]c1=S,i,42.0,i,i,i,i
O=C(O)CNC(=O)/C(=C\c1cccc([N+](=O)[O-])c1)NC(=O)c1ccco1,nt,nt,nt,i,nt,nt
CN1CCN(C2=CC3=CC(=C(C#N)C#N)CCC3CC2)CC1 (centres undefined),i,i,i,i,i,i
N=c1oc2ccc3ccccc3c2cc1C(N)=S,i,i,i,i,i,i
CC(=O)NS(=O)(=O)c1ccc(NC(=S)NC(=O)Cc2ccccc2)cc1,i,i,i,i,i,i
CC(=O)Nc1cccc(Cn2cccn2)c1,i,i,i,i,i,i
Cc1ccc(OC(=O)c2ccc3snnc3c2)cc1,i,81.0,62.0,i,81.0,i
COc1ccc(C(=S)N2CCCCCC2)cc1,46.0,i,52.0,i,i,53.0
COc1ccc(-c2nc(NC(=O)Cn3cnnn3)sc2C)cc1,i,i,i,i,i,i
Cn1cc(CNCc2ccccc2OCC(O)CN2CCc3ccccc3C2)cn1 (centres undefined),i,i,i,i,i,i
CN(Cc1ccccc1)C(=O)c1[nH]cnc1C(=O)N[C@@H](CCCCNC(=O)OC(C)(C)C)C(=O)OC(C)(C)C,i,73,45,i,83,i
Cc1nnc(NCc2n[nH]c(=O)c3ccccc23)c2ccccc12,i,57,i,i,i,i
CCOc1cc(NC(=S)NC)c(OCC)cc1NC(=O)c1ccc(OC)cc1,49,41,45,i,53,i
CSc1ccccc1NC(=O)CSc1n[nH]c(C)c1[N+](=O)[O-],i,i,i,i,i,i
Cc1cc(Cl)ccc1OCCCC(=O)N1CCOCC1,i,i,i,29,i,i
Cc1cc2nc(/C(C#N)=C/c3ccncc3)[nH]c2cc1C,47.0,i,i,i,44.0,i
N#C/C(=C\c1ccncc1)c1nc2ccccc2[nH]1,i,i,i,i,i,i
CCC(/C=C1\Sc2ccc(OC)cc2N1CCO)=C\c1sc2ccc(OC)cc2[n+]1CCO,40,i,62,i,60,51
Cc1ccc2nc(/C(C#N)=C/c3cn[nH]c3-c3ccc(F)cc3)[nH]c2c1,i,i,i,28.2,i,i
O=C(CCc1n[nH]c(=O)[nH]c1=O)Nc1cccc([N+](=O)[O-])c1,i,i,i,i,i,i
Cc1ccc2nc(/C(C#N)=N/O)[nH]c2c1,i,i,i,i,i,i
Cc1c(N2C(=O)c3ccc4c5c(ccc(c35)C2=O)CC4)c(=O)n(-c2ccccc2)n1C,i,58.0,i,i,i,i
CC(C)(C)OC(=O)NCCCC[C@H](NC(=O)c1nc[nH]c1C(=O)NCc1ccccc1)C(=O)OC(C)(C)C,i,i,i,i,i,i
CC(C)(C)NC(=O)Cn1c(=O)n(CC(=O)NC(C)(C)C)c2ccccc21,i,i,i,i,i,i
O=C(COc1ccc(Cl)cc1Cl)N1CCCC1,i,i,i,i,i,i
SMILES,Bcl-W Bim block,Bcl-B Bim block,Bfl-1 Bim block,Furin inhibitor,Bim-Bcl-2,Bim-Bcl-XL
O=C(c1ccccc1NS(=O)(=O)c1ccc(F)cc1)N1CCCC1,i,i,i,i,i,i
COc1nc(C)ccc1-c1noc(-c2ccccn2)n1,i,i,i,28.5,i,i
Cc1ccc(/C=C/C2=Cc3c(sc(NC(=O)CSc4n[nH]c(N)n4)c3C#N)C(C)(C)C2)o1,i,i,47.0,i,i,i
CC(=O)NC(=O)Nc1sc(=S)n(C)c1C,i,i,56.0,i,i,49.0
O=C1Nc2ccc([N+](=O)[O-])cc2OC1CCN1CCN(Cc2ccc3c(c2)OCO3)CC1 (centres undefined),i,73.0,47.0,i,72.0,i
O=C(COc1ccccc1Br)Nc1ccccc1C(F)(F)F,i,i,i,i,i,i
COCCCNc1nc(=S)[nH]c2cc(OC)c(OC)cc12,i,i,i,i,i,i
COc1ccccc1-c1nc(-c2ccc(C)nc2OC)no1,i,i,i,i,i,i
CCCCCCc1cc2cc(C(=O)Nc3ccccc3)c(=O)oc2cc1O,i,50.0,i,i,45.0,i
COc1ccc(CCNc2nc(=S)[nH]c3cc(OC)c(OC)cc23)cc1OC,i,i,i,i,i,48
N/C(Cc1ccc(Cl)c(Cl)c1)=N\OC(=O)c1cccs1,i,41,i,i,i,i
COc1ccc(C(=S)N2CCNCC2)cc1,i,i,i,i,i,i
